Experimental data: the supplement of paper PMC7156485

System: HCC1569
Assay: H1.0 immunofluorescence intensity relative to DMSO (% of DMSO); higher = stronger H1.0 induction, active = 140 or more
Settings: concentration: 10 µM; 24 h
Summary of the method: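 In 384-well plates holding 800 HCC1569 or TDF cells per well in RPMI with 10% FBS, compounds were tested at 10 µM for 24 h at 37 °C in triplicate. Fixation used 3.7% formaldehyde. Staining used a rabbit anti-H1.0 antibody with an AlexaFluor 647 secondary, plus DAPI. Each value, H1.0 nuclear intensity or cell number, is a median of replicates shown as percent of the plate control, and HCC1569 values were smoothed for positional effects.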
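Note: TDF is a line of transformed human dermal fibroblasts of mesenchymal origin.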

Compound	H1.0 immunofluorescence intensity
Cc1cnc(C(=O)O)c[n+]1[O-] [Acipimox]	104 (inactive)
O=C1NC(=O)c2c1c1c3ccccc3[nH]c1c1[nH]c3cc(Br)ccc3c21 [Cdk4 Inhibitor]	208 (active)
COc1cc(Br)c(S(=O)(=O)Nc2ccc(Cl)c(O[C@@H]3CCN(C)C3)c2)cc1OC	137 (inactive)
CC1CC2C(C(O)CC3(C)C2CCC3(O)C(=O)CO)C2(C)C=CC(=O)C=C12 (stereo not drawn) [Methylprednisolone]	114 (inactive)
CC1CCC2C(C)(CO)C(O)CCC2(C)C12CCC(CO)(CCO)O2 (stereo not drawn) [Lagochiline]	100 (inactive)
Cc1ccc(S(=O)(=O)NC(=O)NN2CC3CCCC3C2)cc1 (stereo not drawn) [Gliclazide]	114 (inactive)
N#CC(=C(N)Sc1ccccc1N)c1cccc(C(O)c2ccncc2)c1 (stereo not drawn) [MEK Inhibitor I]	176 (active)
Cc1cccc(C(=O)NCN2CCN(c3ccccc3C#N)CC2)c1.O=C(O)C=CC(=O)O [PD 168,077 maleate]	99.3 (inactive)
OCC1NC(CO)C(O)C1O [(2R,5R)-Bis(hydroxymethyl)-(3R,4R)-dihydroxypyrrolidine]	84.7 (inactive)
COc1ccc(C(=O)NCc2cccnc2)cc1C(=O)NCc1cccnc1 [Picotamide]	103 (inactive)
CN(C)CCOC(=O)COc1ccc(Cl)cc1.Cl [Centrophenoxine hydrochloride]	107 (inactive)
O=c1[nH]c(=O)n(C2CC(O)C(CO)O2)cc1F (stereo not drawn) [Floxuridine]	119 (inactive)
CCCCCCCCCCCCCCCC(O)C(CO)NC(C)=O (stereo not drawn) [C2 Dihydroceramide]	97 (inactive)
COC(=O)C1C2CC3c4[nH]c5cc(OC)ccc5c4CCN3CC2CC(OC(=O)c2cc(OC)c(OC)c(OC)c2)C1OC (stereo not drawn) [Reserpine]	101 (inactive)
CCCCCC(O)C=CC1C=CC(=O)C1CC=CCCCC(=O)O (stereo not drawn) [Prostaglandin A2]	104 (inactive)
O=c1[nH][nH]c2nnc(-c3c(-c4ccccc4)nn4ccccc34)cc12 [ERK Inhibitor II,                   Negative control]	122 (inactive)
O=[N+]([O-])c1ccc(S(=O)(=O)NCc2ccccc2)c([N+](=O)[O-])c1 [N-Benzyl-2,4-dinitrobenzenesulfonamide]	123 (inactive)
Cl.Cl.O=S(=O)(c1cccc2cnccc12)N1CCCNCC1	94.3 (inactive)
CCN(NO)C1=CC(=O)C(=O)C=C1 [ET-3,4-dephostatin]	151 (active)
O=c1[nH]c(=O)n(C2CCCO2)cc1F (stereo not drawn) [Ftorafur]	103 (inactive)
CN(C)CCCC1(c2ccc(F)cc2)OCc2cc(C#N)ccc21 (stereo not drawn) [Citalopram]	100 (inactive)
Cl.Cl.Cl.Ic1ccc(N2CCN(Cc3c[nH]c4ncccc34)CC2)cc1 [L-750,667 trihydrochloride]	108 (inactive)
CCN1CCCC1CNC(=O)c1cc(S(=O)(=O)CC)c(N)cc1OC (stereo not drawn) [Amisulpride]	96.7 (inactive)
